The source of these data is PubChem BioAssay (EPA / NIEHS).

Experiment [1] in a line: CCTE_Shafer_MEA_acute_LDH: CCTE's Lactate Dehydrogenase Assay for Cytotoxicity in the Neural Acute Assay, Shafer Lab (AID 2284086; active means hit-call score of the fitted dose curve at least 0.9, where 1 is the maximum;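 further: active means LDH release rises above DMSO vehicle level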). An outline of the steps: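 Cytotoxicity readout: spectrophotometric LDH activity in supernatant of rat primary cortical neurons, post-plating day 13 or 15, sampled after 40 min compound exposure; signal gain relative to DMSO baseline.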
Read-out in experiment [2]: Secreted IgG (sIgG), gene 3500
Nature of the experiment: BSK_BT_sIgG: BioMAP Diversity Plus: BT Assay for Secreted IgG (sIgG) Biomarker Activity (AID 2284226). The following applies: primary human B cells with PBMC. An outline of the steps:
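In this multiplexed co-culture system, ELISA quantifies sIgG 24 h post-treatment. Endpoint analysis uses positive fitting direction, DMSO negative control.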

The nature of experiment [3]: BSK_BT_PBMCCytotoxicity: PBMC Cytotoxicity Assessment in the BioMAP Diversity Plus: BT Assay (AID 2284225).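 Further: PBMC viability measured by Alamar Blue dye reduction fluorescence.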 Particulars: primary human B cells with PBMC. The gist of the method: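 Primary human co-culture of B cells and PBMC, pre-dosed 1 h then activated with SEB and TSST-1. Cytotoxicity is taken from Alamar Blue dye reduction, added for 6 h at the end of a 90 h incubation.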

Experiment [4] in a line: CCTE_Shafer_MEA_dev_mutual_information_norm: CCTE's Neural Network Formation Assay for Mutual Information Normalization, Shafer Lab (AID 2284091). The gist of the method:
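Neurons from rat cortex were seeded at 1.5 x 10^5 cells/well onto PEI-coated MEAs in a laminin drop, then exposed to compound from day 0 for twelve days. Network recordings on four days gave mutual information, summarised by AUC relative to DMSO.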

Experiment [5] in a line: CCTE_Shafer_MEA_dev_correlation_coefficient_mean: CCTE's Neural Network Formation Assay for Mean Correlation Coefficient, Shafer Lab (AID 2284093). An outline of the steps:
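Read-out: well-mean correlation coefficient of spike trains between electrode pairs, collapsed over four recording days as trapezoidal area-under-the-curve. Developing rat cortical neuron networks grown on MEAs received test chemical continuously from plating.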

A short description of experiment [6]: UKN2_HCS_IMR90_neural_migration: University of Konstanz (UKN) Leist Lab Neural Crest Cell Migration Assay in human induced IMR90 Pluripotent Stem Cells (UKN2) (AID 2284204). The following applies: actives raise or lower the signal. The gist of the method: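 Stopper-exclusion migration (cMINC), human iPSC-derived neural crest cells; N2-S + EGF/FGF; compound added 24 h post-stopper removal, 24 h exposure. Readout: calcein-AM/Hoechst 30 min, HCS fluorescence imaging; bidirectional fitting, DMSO baseline.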

The nature of experiment [7]: IUF_NPC1b_proliferation_BrdU_72hr: Leibniz Research Institute for Environmental Medicine (IUF) 72-hour Neural Progenitor Cell Bromodeoxyuridine (BrdU) Proliferation Assay (NPC1b) (AID 2284207). An outline of the steps: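 Luminescent BrdU ELISA measured DNA synthesis during the last 16 h of a 72 h exposure of primary human neural progenitor spheres grown with EGF and FGF. Signal was fitted relative to DMSO controls.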

Experiment [8] in a line: IUF_NPC1a_proliferation_area_72hr: Leibniz Research Institute for Environmental Medicine (IUF) 72-hour Neural Progenitor Cell Proliferation Area Assay (NPC1a) (AID 2284208). An outline of the steps:
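Spheres of 0.3 mm are plated singly in growth-factor medium and exposed from day 0. After three days at 37C and 5% CO2, sphere area is measured by phase contrast imaging, with activity referenced to DMSO.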

A short description of experiment [9]: IUF_NPC1_viability_72hr: Viability Assessment at 72 hours in the Leibniz Research Institute for Environmental Medicine (IUF) Neural Progenitor Cell Proliferation Assay (NPC1) (AID 2284209). The gist of the method:
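Three-day continuous exposure of human neural progenitor spheres under EGF/FGF-driven proliferation; cell viability scored by alamar blue signal versus DMSO.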

Experiment [10] in a line: CCTE_Mundy_HCI_Cortical_Synap_Neur_Matur_NeuriteSpotCountPerNeuriteLength: CCTE's Synaptogenesis and Neurite Maturation Assay in rat cortical cells for Neurite Spot Count per Neurite Length, Mundy Lab (AID 2284210). An outline of the steps:
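Read-out: synaptophysin puncta counted along MAP2-stained neurites, normalised to neurite length, by automated high-content imaging. Rat cortical cells; AraC DIV 5; chemical dosing DIV 7; termination DIV 12. DMSO baseline.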

The nature of experiment [11]: CCTE_Mundy_HCI_Cortical_Synap_Neur_Matur_BPCount: CCTE's Synaptogenesis and Neurite Maturation Assay in rat cortical cells for Branch Point Count, Mundy Lab (AID 2284211). An outline of the steps: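 In this multiplexed morphology assay, cortical cells from rat receive chemicals at DIV 7 and are fixed at DIV 12, then immunostained and imaged; branch points are counted, with DMSO as baseline.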

Experiment [12] is described as follows: CCTE_Mundy_HCI_Cortical_NOG_NeuriteCount: CCTE's Neurite Outgrowth Assay in rat cortical cells for Neurite Count, Mundy Lab (AID 2284212).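 Further: cells fixed about two days after chemical exposure began.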 The gist of the method:
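Rat cortical primary cells; compound added 2 h post-plating, 1/10 dilution of working solution. Anti-betaIII-tubulin/AF488 ICC; ArrayScan neurite count vs DMSO.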

The nature of experiment [13]: CCTE_Mundy_HCI_Cortical_NOG_NeuriteLength: CCTE's Neurite Outgrowth Assay in rat cortical cells for Neurite Length, Mundy Lab (AID 2284213). An outline of the steps: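 First, rat primary cortical cells were plated and, 2 h later, given test chemical as a 1/10 dilution. Finally, βIII-tubulin immunostaining enabled automated imaging of neurite length.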
The nature of experiment [14]: CCTE_Mundy_HCI_Cortical_Synap_Neur_Matur_NeuriteLength: CCTE's Synaptogenesis and Neurite Maturation Assay in rat cortical cells for Neurite Length, Mundy Lab (AID 2284214). The gist of the method:
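DMSO-normalised neurite length, from high-content imaging of anti-MAP2-stained rat cortical cells fixed at DIV 12. Glia were suppressed with AraC (DIV 5) before chemical exposure from DIV 7.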

The nature of experiment [15]: CCTE_Mundy_HCI_Cortical_Synap_Neur_Matur_NeuriteSpotCountPerNeuron: CCTE's Synaptogenesis and Neurite Maturation Assay in rat cortical cells for Neurite Spot Count per Neuron Count, Mundy Lab (AID 2284215). An outline of the steps: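 Rat cortical primary cultures; AraC DIV 5 to arrest glia; dosing + media change DIV 7; fixed DIV 12. Anti-MAP2/anti-synaptophysin, Hoechst nuclei; HCI puncta count per neuron, positive fitting direction vs DMSO.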

The nature of experiment [16]: CCTE_Mundy_HCI_Cortical_Synap_Neur_Matur_SynapseCount: CCTE's Synaptogenesis and Neurite Maturation Assay in rat cortical cells for Synapse Count, Mundy Lab (AID 2284218). The gist of the method: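 Endpoint: synapses/neuron by HCI (synaptophysin puncta on MAP2-labelled neurites, Hoechst nuclei). Rat primary cortical cells, AraC DIV 5, dosed DIV 7, fixed DIV 12; DMSO negative control.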

Experiment [17] can be described thus: CCTE_Mundy_HCI_Cortical_Synap_Neur_Matur_NeuriteCount: CCTE's Synaptogenesis and Neurite Maturation Assay in rat cortical cells for Neurite Count, Mundy Lab (AID 2284222).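 Further: exposure from day 7 to day 12 in vitro with readout at day 12.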 The gist of the method: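 Chemical exposure runs DIV 7–12 in rat cortical cultures, glia suppressed by AraC at DIV 5; measurement is at DIV 12. Imaging-derived neurite counts are fitted against DMSO baseline.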

Experiment [18] in a line: CCTE_Mundy_HCI_Cortical_Synap_Neur_Matur_CellBodySpotCount: CCTE's Synaptogenesis and Neurite Maturation Assay in rat cortical cells for Cell Body Spot Count, Mundy Lab (AID 2284223). An outline of the steps: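 Rat cortical neurons; AraC @ DIV 5; dose + media change DIV 7; fix DIV 12; anti-MAP2/anti-synaptophysin IF, Hoechst; HCI count of soma synaptophysin puncta/neuron; DMSO = negative control.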

A short description of experiment [19]: TAMU_PeakParms_SingleDonor1434_Chronotropy: Texas A&M University (TAMU) 1.5-hr Human Induced Pluripotent Stem Cell (iPSC)-derived Cardiomyocytes Calcium (Ca+2) Flux Assay for Cardiotoxicity: Chronotropy (changes in peak frequency) (AID 2284217). The following applies: actives raise or lower the signal. The gist of the method: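 Beat frequency of single-donor iPSC cardiomyocytes was recorded through a calcium-sensitive dye 1.5 hours after exposure to four concentrations up to 100 uM. An EC05 point of departure was derived.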

Experiment [20] is described as follows: CCTE_Mundy_HCI_hNP1_Pro_ResponderAvgInten: CCTE's Proliferation Assay in human neuroprogenitor cells, Mundy Lab (AID 2284224; active means hit-call score of the fitted dose curve at least 0.9, where 1 is the maximum;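 further: human neural progenitor cells hNP1 derived from WA09 embryonic stem cells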). An outline of the steps:
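Proliferation read as average intensity of BrdU-positive cells, imaged at 26.25 h post-dosing: chemical exposure started after 40–44 h culture, BrdU during final 4 h, paraformaldehyde fixation. Positive-direction fit relative to DMSO.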

Records with an inconclusive call do not appear. The source made the active and inactive calls. How the source made its calls, unless noted: active means hit-call score of the fitted dose curve at least 0.9, where 1 is the maximum; inactive means score below 0.9. Peptide text beside a SMILES is read from it.

Regarding `CC1(C)CC(O)CC(C)(C)N1[O]`, the result in experiment [1] and in experiment [2] was inactive.
On to `CC/C=C\CCOC(=O)c1ccccc1O`, for which the outcome in experiment [1] was inactive. Further, the AC50 in experiment [2] is 7.02 µM (active).
For `CCCCCC1=CCCC1=O`, in experiment [3], the result was inactive. Also, in experiment [2], the AC50 was 20 µM (active).
With `Nc1nc(N)nc(-c2ccccc2)n1`, in experiment [1], the outcome was inactive.
As to `Cc1c(O)cccc1O`, the outcome in experiment [3] and in experiment [2] was inactive.
As to `c1ccc2sc(SSN3CCOCC3)nc2c1`, in experiment [2], the half-maximal activity concentration (AC50) is 8.43 µM (active).
Take `CCCCCCCCC(CO)CCCCCC` (centres undefined): in experiment [3], the result was inactive. The AC50 in experiment [2] is 33.7 µM (active).
On to `Nc1cccc(N)n1`, for which the result in experiment [1] and in [2] was inactive.
With `CCCCCCCCCCCC(=O)N(C)CC(=O)O`, the molecule was called inactive in experiment [1].
`CCCCNS(=O)(=O)c1ccccc1`: the call in experiment [4], in [5], in [6], in experiment [8], in experiment [9] and in [10] was inactive. For the same molecule, the outcome in experiment [11], in experiment [12], in experiment [13], in experiment [14], in experiment [15] and in experiment [16] was inactive. Besides, the outcome in experiment [17] and in [18] was inactive. The half-maximal activity concentration (AC50) in experiment [7] was 11.9 µM (active).
With `O=C1CCCCCCCCCCCN1`, the result in experiment [3] and in experiment [2] was inactive.
For `Clc1cc(Cl)c(Cl)c(Cl)c1Cl`, in experiment [2], the outcome was inactive.
`CC(CCC(=O)O)(c1ccc(O)cc1)c1ccc(O)cc1`: in experiment [1], the call was inactive.
For `COC(=O)[C@H](Cc1ccccc1)NC(=O)[C@@H](N)CC(=O)O` (H-Asp-Phe-OMe), the result in [1], in [4], in experiment [5], in [10], in experiment [11] and in experiment [12] was inactive. Further, the outcome in experiment [13], in experiment [14], in [15], in [19], in experiment [16] and in [17] was inactive. Moreover, the outcome in [18] and in experiment [20] was inactive.
With `Cc1noc(NS(=O)(=O)c2ccc(N)cc2)c1C`, the result in experiment [4], in experiment [5], in [10], in experiment [11], in experiment [12] and in experiment [13] was inactive. The molecule was classed as inactive in experiment [14], in experiment [15], in experiment [16], in [17] and in experiment [18].

What is called AC50 is the concentration giving half of the maximal activity seen.
